RPL19A TOR yeast – modulators of TOR pathway RPL19A-GFP in S. cerevisiae; S. cerevisiae RPL19A-GFP strain, flow cytometry, 3 h; stronger effect = lower value; percent response vs DMSO, % at 10 µM; 0.3% of 330,000 active; AID 2025;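 active = percent response vs DMSO below 50%; inconclusive = fewer than 70 events counted for the yeast strain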;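 also: median channel GFP fluorescence of the barcoded RPL19A-GFP strain; ratio of sample median GFP to plate DMSO average so 100% = DMSO; lower means less RPL19A-GFP as with rapamycin TOR inhibition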
MEP2-GFP yeast – alters MEP2-GFP fluorescence in TOR pathway yeast screen | S. cerevisiae MEP2-GFP strain, flow cytometry GFP, 3 h; 100% = DMSO control level | GFP response vs DMSO, % at 10 µM | 0.51% of 330,000 active | AID 2016;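 active = GFP response versus DMSO above a set limit, roughly screen mean plus 3 SD, cut at about 180% in these data; inconclusive = fewer than 70 cells counted for a yeast strain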;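 also: median GFP fluorescence of the barcode-gated MEP2-GFP cells per well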
LAP4-GFP MLPCN – alters LAP4-GFP fluorescence in TOR pathway yeast screen. S. cerevisiae LAP4-GFP multiplex, flow cytometry GFP, 3 h; median GFP as percent of DMSO wells. GFP response vs DMSO, % at 10 µM. 0.34% of 320,000 active;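 active = GFP response vs DMSO above a set limit, about the screen mean plus 3 SD, cut at about 150% in these data; inconclusive = under 70 cell events counted for the yeast strain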
AGP1 TOR yeast – yeast TOR pathway AGP1-GFP modulation; AID 2066; 0.02% of 320,000 active; GFP response vs DMSO, % at 10 µM; S. cerevisiae AGP1-GFP multiplex flow cytometry, 3 h; GFP as percent of DMSO wells;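 active = GFP response relative to DMSO above a set limit, near screen average plus 3 SD, cut at about 150% in these data; inconclusive = fewer than 70 cells counted for the yeast strain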;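 also: median GFP channel fluorescence of the gated AGP1 strain per well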
CIT2-GFP yeast – modulators of TOR pathway CIT2-GFP in S. cerevisiae. AID 2029. S. cerevisiae CIT2-GFP strain, flow cytometry, 3 h; 100 means same as DMSO wells. 0.065% of 320,000 active. GFP response vs DMSO, % at 10 µM;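 active = GFP response relative to DMSO above a set limit, near the screen mean plus 3 SD, cut at about 150% in these data; inconclusive = Fewer than 70 cells measured for a yeast strain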;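 also: ratio of well median GFP fluorescence to mean of DMSO wells on the plate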
LAP4-GFP pick2 – reconfirmed LAP4-GFP TOR pathway modulator in yeast | shares compounds with LAP4-GFP MLPCN | S. cerevisiae LAP4-GFP strain, flow cytometry GFP, 3 h | GFP response vs DMSO, % at 10 µM | 20% of 590 active | AID 2621;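 active = GFP signal as percent of the solvent control above about 150%, meaning raised reporter expression, limit read from the data; inconclusive = fewer than 70 cells counted in the well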;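 also: ratio of well median GFP fluorescence to plate DMSO mean so 100% = DMSO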
MEP2-GFP pick2 – yeast MEP2-GFP modulation, second cherry pick | shares compounds with LAP4-GFP MLPCN | S. cerevisiae MEP2-GFP strain, flow cytometry GFP, 3 h | GFP response vs DMSO, % at 10 µM | 10% of 590 active | AID 2622;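 active = GFP signal above 150% of the solvent control wells, that is a rise of more than half; inconclusive = fewer than 70 yeast cells counted in the well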;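 also: median channel GFP fluorescence of all gated yeast cells per well; ratio of median GFP to plate DMSO average so 100% = DMSO level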
RPL19A GFP CP2 – reconfirmed modulator of RPL19A-GFP TOR reporter in yeast. 3% of 590 active. AID 2623. GFP response vs DMSO, % at 10 µM. shares compounds with LAP4-GFP MLPCN. S. cerevisiae RPL19A-GFP strain, flow cytometry GFP, 3 h; stronger effect = lower value; 100% means same as DMSO wells;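 active = under 65% GFP response relative to DMSO; inconclusive = yeast strain with under 70 measured events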;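 also: median GFP channel fluorescence per well over the all cells gate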
CIT2 GFP CP2 – reconfirmed modulator of CIT2-GFP TOR reporter in yeast | 8% of 590 active | shares compounds with LAP4-GFP MLPCN | GFP response vs DMSO, % at 10 µM | S. cerevisiae CIT2-GFP strain, flow cytometry GFP, 3 h; DMSO control wells read 100%;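 active = GFP response vs DMSO above about 150%, limit read from the data; inconclusive = fewer than 70 events counted for a yeast strain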;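 also: median green fluorescence per well over all gated yeast cells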
AGP1-GFP pick2 – yeast AGP1-GFP TOR reporter modulation, second cherry pick; 590 tested, under 10 active; shares compounds with LAP4-GFP MLPCN; percent response vs DMSO, % at 10 µM; AID 2643; S. cerevisiae AGP1-GFP strain, flow cytometry GFP, 3 h;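 active = over 150 percent of DMSO response; inconclusive = yeast strain measured with under 70 events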;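 also: median GFP channel fluorescence over all cells without mother daughter split; sample median GFP divided by mean DMSO control so 100% equals DMSO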
s288c autofluor – compound is autofluorescent in yeast s288c cells; shares compounds with LAP4-GFP MLPCN; S. cerevisiae s288c, 520 nm autofluorescence, flow cytometry, 3 h; stronger effect = higher value; zero means same as solvent-only cells; fluorescence change (kMESF span) at 33 µM; 610 tested, under 10 active;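 active = fluorescence span over the dose series, or activity score, above about 33, limit read from the data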
Yeast autofl DR – counter-screen for autofluorescence of TOR hits in yeast s288c. S. cerevisiae s288c parental, compound autofluorescence, flow cytometry, 3 h. 110 tested, under 10 active. fluorescence change (span) at 33 µM. shares compounds with LAP4-GFP MLPCN;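 active = fluorescence change span, or the activity score built from it, above 25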
TORC1 bypass gr – compounds blocking wildtype yeast growth but not TORC1 bypass cells; shares compounds with LAP4-GFP MLPCN; S. cerevisiae BY4741 spot growth rating, 48-72 h; stronger effect = lower value; growth rating (0-3) at 30 µM; 120 tested, under 10 active;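 active = growth rating at most 1 for wild type yeast while the TORC1 bypass strain still grows fully, rated 3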
Starred values were filed as active, the others as inactive; u = inconclusive; x = no result shown. An excerpt weighted towards active compounds, which were near 0.89% of everything screened.

SMILES | RPL19A TOR yeast | MEP2-GFP yeast | LAP4-GFP MLPCN | AGP1 TOR yeast | CIT2-GFP yeast | LAP4-GFP pick2 | MEP2-GFP pick2 | RPL19A GFP CP2 | CIT2 GFP CP2 | AGP1-GFP pick2 | others
O=C(Nc1cccc(C(F)(F)F)c1)Oc1ccc(Cl)c2cccnc12 | 94.7 | 99.0 | 201.5* | 70.3 | 113.0 | x | x | x | x | x | s288c autofluor=0.5
O=C(Oc1oc(-c2ccco2)nc1C=Nc1ccccc1)c1ccco1 | 98.1 | 90.3 | 203.1* | 79.0 | 71.1 | x | x | x | x | x | s288c autofluor=0.3
CC(=O)Nc1ccc(S(=O)(=O)NCCc2cn3nc(C)c(C)nc3n2)cc1 | 97.5 | 92.6 | 96.6 | 104.2 | 96.3 | x | x | x | x | x
COc1ccc(N(CC(=O)N2CCCCCC2)S(=O)(=O)c2ccc(OC)c(OC)c2)cc1 | 102.6 | 97.9 | 90.0 | 102.4 | 105.8 | x | x | x | x | x
Cc1cccnc1Nc1nc(-c2ccccc2)cs1 | 104.3 | 102.0 | 87.5 | 97.5 | 103.7 | x | x | x | x | x
N#Cc1ccc(OCC(=O)NNC(=S)NC(=O)C2CC2)cc1 | 104.2 | 110.7 | 104.0 | 104.9 | 107.7 | x | x | x | x | x
CCNc1nc(Cl)nc(N(NC(C)=O)C(C)CC)n1 (configuration not stated) | 61.4 | 71.6 | 98.0 | 73.1 | 58.4 | 101.2 | 104.8 | 98.7 | 101.5 | 96.6
O=C1NC(=Nc2ccccc2Cl)S/C1=C\c1cccc([N+](=O)[O-])c1O | 97.1 | 102.0 | 79.6 | 80.0 | 102.0 | x | x | x | x | x
CCOC(=O)[C@H]1[C@H]2COc3ccc(OC)cc3[C@@H]2N2C(=O)[C@H](C)NC(=O)[C@@]12C | 97.7 | 91.4 | 99.7 | 100.3 | 96.1 | x | x | x | x | x
CC(=O)N1CCc2cc(S(=O)(=O)CCC(=O)NCc3ccc(F)cc3)ccc21 | 58.6 | 122.0 | 84.8 | 17.4 | 101.2 | 106.2 | 104.8 | 97.8 | 97.3 | 101.7
c1ccc(-c2nnc(-c3ccccn3)nn2)nc1 | 97.0 | 99.2 | 96.9 | 93.0 | 91.7 | x | x | x | x | x
CN(CCNC(=O)c1ccc(CS(=O)(=O)c2ccc(Br)cc2)o1)CCc1ccccc1 | 104.3 | 106.8 | 97.0 | 105.5 | 105.6 | x | x | x | x | x
O=C(NN1C(=O)c2ccccc2C1=O)c1ccc2c(c1)C(=O)N(CC1CCCO1)C2=O (configuration not stated) | 101.0 | 101.2 | 100.7 | 105.1 | 94.6 | x | x | x | x | x
COc1ccc(C2(c3ccc(OC)cc3)NC(=O)N(CC(=O)Nc3ccccc3C(F)(F)F)C2=O)cc1 | 102.6 | 101.7 | 93.9 | 97.4 | 91.6 | x | x | x | x | x
CC1CCN(S(=O)(=O)c2ccc(NC(=O)CCN3C(=O)C4CC=CCC4C3=O)cc2)CC1 (configuration not stated) | 96.2 | 97.8 | 103.1 | 100.4 | 91.5 | x | x | x | x | x
COc1cc(OC)c(N(C)C(=O)c2cn(C)c(=O)c3cc(OC)c(OC)cc23)cc1Cl | 92.7 | 86.2 | 87.5 | 91.1 | 99.0 | x | x | x | x | x
N#CC1=C(N)OC2=C(CC/C2=C\c2ccccc2Cl)C1c1ccccc1Cl (configuration not stated) | 109.5 | 104.9 | 96.7 | 98.2 | 97.8 | x | x | x | x | x
O=C(O)c1cccc(S(=O)(=O)Nc2ccc(S(=O)(=O)N3CCOCC3)cc2)c1 | 58.2 | 129.3 | 89.8 | 84.9 | 91.9 | 102.2 | 110.0 | 97.8 | 105.7 | 98.1 | s288c autofluor=0
Cc1cc(SCC(=O)OCC(=O)N(C)c2ccccc2)nc2ccccc12 | 95.5 | 101.7 | 97.1 | 101.0 | 102.6 | x | x | x | x | x
O=C(CCSc1ccc(Br)cc1)c1ccc(O)cc1 | 102.1 | 100.2 | 98.0 | 98.6 | 84.0 | x | x | x | x | x
C[C@H](NC(=O)[C@@H]1Cc2ccccc2CN1)C(=O)NCC1CCCO1 (some centres not stated) | 94.5 | 100.0 | 88.5 | 96.9 | 96.8 | x | x | x | x | x
CCOC(=O)C1CCCN(CC(=O)N(C)c2c(N)n(Cc3ccccc3)c(=O)[nH]c2=O)C1 (configuration not stated) | 96.3 | 100.2 | 104.3 | 97.2 | 95.3 | x | x | x | x | x
Cc1c(C(=O)N2CCCCC2)c(S(=O)(=O)N2c3ccccc3CC2C)c(C)n1C (configuration not stated) | 96.7 | 96.9 | 93.6 | 98.1 | 112.7 | x | x | x | x | x
CCOC(=O)C1=C(O)c2ccccc2C(=O)/C1=C\c1ccc(CC)cc1 | 94.5 | 108.7 | 126.4 | 99.2 | 88.4 | x | x | x | x | x
O=C(C#Cc1ccccc1)c1ccco1 | 87.5 | 128.4 | 152.6* | 100.8 | 76.9 | 155.8* | 164.7* | 85.1 | 127.8 | 118.2 | s288c autofluor=0.61
SMILES | RPL19A TOR yeast | MEP2-GFP yeast | LAP4-GFP MLPCN | AGP1 TOR yeast | CIT2-GFP yeast | LAP4-GFP pick2 | MEP2-GFP pick2 | RPL19A GFP CP2 | CIT2 GFP CP2 | AGP1-GFP pick2 | others
COc1cccc(N2CC(C)Cn3c2nc2c3c(=O)[nH]c(=O)n2C)c1 (configuration not stated) | 109.5 | 110.9 | 98.2 | 104.8 | 105.6 | x | x | x | x | x
O=C(CCCC(=O)NCC1CCCO1)NCC1CCCO1 (configuration not stated) | 105.4 | 110.6 | 107.2 | 107.9 | 112.3 | x | x | x | x | x
CCOc1c(Cl)cc(/C=C/C(=O)N(CC)CC(=O)Nc2ccc(NC(C)=O)cc2)cc1OC | 99.0 | 95.9 | 116.3 | 111.5 | 97.7 | x | x | x | x | x
CCOC(=O)C1=C(C)OC(N)=C(C#N)C1c1cc2c(cc1[N+](=O)[O-])OCO2 (configuration not stated) | 108.3 | 108.0 | 90.6 | 107.0 | 109.0 | x | x | x | x | x
O=C(O)CCCc1ccc2c(c1)CCc1ccccc1-2 | 87.2 | 86.8 | 173.0* | 71.5 | 59.3 | 109.2 | 96.1 | 91.2 | 97.3 | 87.7
COc1ccc(Cc2nc3ccc(C(=O)N(C)C(C)c4ccon4)cc3o2)cc1 (configuration not stated) | 100.7 | 82.2 | 190.5* | 106.1 | 97.6 | 100.2 | 101.3 | 98.5 | 96.0 | 100.0
Cc1ccc2[nH]c(C)c(/C=C/c3cc[n+](C)cc3)c2c1 | 124.2 | 344.1* | 208.6* | 110.0 | 223.5* | x | x | x | x | x | s288c autofluor=16.5
CC(C)CC(=O)NC(=S)Nc1nc(-c2ccccc2)cs1 | 62.2 | 137.6 | 96.8 | 24.7 | 78.6 | 98.2 | 96.1 | 99.5 | 105.7 | 97.9 | s288c autofluor=0

Screens as filed in PubChem.
